PubChem BioAssay (Tox21)
Results filed as inconclusive are left out. The source made the active and inactive calls. Unless noted, the call rests on the fitted dose curve; in most records, active means well fitted curve in the direction sought with a large enough effect in the repeat runs; inconclusive means weak or mixed curves; inactive means no such curve, though single readings can be large; an effect the other way counts as inactive or inconclusive.

What was measured:
[1] = qHTS assay to identify small molecule antagonists of the estrogen related receptor (ERR) signaling pathway from Tox21 library - cell viability counter screen (AID 1224834); further: nearly all actives have a fitted effect of over 30% in size
In short: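 CellTiter-Fluor fluorescence measured; ERR cells; 17.5 h compound incubation at 37 C; 30 min reagent step.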

[2] = target: Luciferin 4-monooxygenase (Photinus pyralis) (UniProt P08659); assay: qHTS assay to identify small molecule inhibitors of firefly luciferase (AID 1224835); further: nearly all actives have a fitted effect of over 25% in size; further: potency means the concentration at half of the fitted maximal effect
Sequence of Luciferin 4-monooxygenase (Photinus pyralis) (P08659 whole entry, looked up): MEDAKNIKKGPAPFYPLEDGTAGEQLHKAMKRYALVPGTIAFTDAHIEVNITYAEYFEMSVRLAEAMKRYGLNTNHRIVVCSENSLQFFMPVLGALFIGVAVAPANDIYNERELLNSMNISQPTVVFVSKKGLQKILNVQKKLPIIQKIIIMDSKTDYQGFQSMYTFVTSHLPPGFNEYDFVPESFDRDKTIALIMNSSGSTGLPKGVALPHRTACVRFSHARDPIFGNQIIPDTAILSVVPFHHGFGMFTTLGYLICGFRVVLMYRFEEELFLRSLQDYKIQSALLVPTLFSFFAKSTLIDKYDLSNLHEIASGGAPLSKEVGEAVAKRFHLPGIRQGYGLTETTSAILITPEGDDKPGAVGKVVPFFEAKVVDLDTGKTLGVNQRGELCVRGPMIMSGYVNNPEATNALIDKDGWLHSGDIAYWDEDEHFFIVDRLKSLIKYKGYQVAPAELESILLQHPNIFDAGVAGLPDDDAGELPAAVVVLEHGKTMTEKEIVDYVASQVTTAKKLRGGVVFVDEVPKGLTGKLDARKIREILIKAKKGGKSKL
In short: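 Biochemical qHTS: compounds run as interplate titrations against purified firefly enzyme, with D-luciferin and ATP each at its KM concentration. Light output recorded by CCD imaging.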

[3] = qHTS assay to identify small molecule agonists of the constitutive androstane receptor (CAR) signaling pathway - cell viability counter screen (AID 1224836); further: series mostly up to about 92 µM; nearly all actives have a fitted effect of over 45% in size
In short: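 Cell viability multiplexed with the CAR agonist screen: CellTiter-Fluor fluorescence after 23 hr at 37 C. HepG2-CYP2B6-hCAR cells got compounds at 15 concentrations with PK11195 at 0.75 uM final.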

[4] = qHTS assay to identify small molecule antagonists of the constitutive androstane receptor (CAR) signaling pathway - cell viability counter screen (AID 1224837); further: series mostly up to about 92 µM; nearly all actives have a fitted effect of over 45% in size
In short: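 Using CellTiter-Fluor, viability is scored in HepG2 cells stably carrying hCAR and a 2.2kb CYP2B6 reporter after 23 hr compound exposure across 15 concentrations, with CITCO present at 50 nM.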

[5] = target: Nuclear receptor subfamily 1 group I member 3 (Homo sapiens) (UniProt Q14994); assay: qHTS assay to identify small molecule antagonists of the constitutive androstane receptor (CAR) signaling pathway (AID 1224838);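 further: HepG2 cells stably expressing hCAR with CYP2B6 luciferase reporter stimulated by CITCO; nearly all actives have a fitted effect of over 40% in size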; further: potency means the concentration at half of the fitted maximal effect
Sequence of Nuclear receptor subfamily 1 group I member 3 (Homo sapiens) (Q14994 whole entry, looked up): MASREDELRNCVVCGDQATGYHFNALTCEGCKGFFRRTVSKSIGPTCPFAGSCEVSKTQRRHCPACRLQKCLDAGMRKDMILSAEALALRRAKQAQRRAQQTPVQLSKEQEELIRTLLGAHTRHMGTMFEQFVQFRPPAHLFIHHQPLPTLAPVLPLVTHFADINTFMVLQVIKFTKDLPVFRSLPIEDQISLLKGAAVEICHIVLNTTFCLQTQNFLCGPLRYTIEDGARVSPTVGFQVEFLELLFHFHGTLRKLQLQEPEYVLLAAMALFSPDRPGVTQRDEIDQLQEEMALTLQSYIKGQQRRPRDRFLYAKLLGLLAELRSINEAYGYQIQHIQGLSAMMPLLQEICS
In short: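 Reporter luminescence was quantified after 24 h exposure of hCAR/CYP2B6-2.2kb double-stable HepG2 cells to compounds at 15 concentrations in the presence of 50 nM CITCO final.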

[6] = target: Nuclear receptor subfamily 1 group I member 3 (Homo sapiens) (UniProt Q14994); assay: qHTS assay to identify small molecule agonists of the constitutive androstane receptor (CAR) signaling pathway (AID 1224839); further: nearly all actives have a fitted effect of over 15% in size; further: potency means the concentration at half of the fitted maximal effect
In short: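 Luminescent ONE-Glo read-out after 24 hr, 37 C exposure of double-stable HepG2-CYP2B6-hCAR reporter cells to a 15-point compound series, in the presence of 0.75 uM PK11195 (final).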

[7] = qHTS assay to identify small molecule antagonists of the estrogen related receptor signaling pathway with the pleiotropic PPARgamma coactivator (PGC) from Tox21 10K library - cell viability counter screen (AID 1224840; active means well fitted cell-killing curve with a large enough effect in the repeat runs, not every such curve was filed as active; further: nearly all actives have a fitted effect of over 40% in size)
In short: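 Here the PGC/ERR cells serve as a cytotoxicity control: they are exposed to compounds for 17.5 hours at 37 C, and live-cell signal is quantified using CellTiter-Fluor fluorescence.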

[8] = target: Thyrotropin receptor (Homo sapiens) (UniProt P16473); assay: qHTS assay to identify small molecule agonists of the thyroid stimulating hormone receptor (TSHR) signaling pathway (AID 1224843; calls by dose curve; further: nearly all actives have a fitted effect of over 45% in size; further: potency means the concentration at half of the fitted maximal effect)
Sequence of Thyrotropin receptor (Homo sapiens) (P16473 whole entry, looked up): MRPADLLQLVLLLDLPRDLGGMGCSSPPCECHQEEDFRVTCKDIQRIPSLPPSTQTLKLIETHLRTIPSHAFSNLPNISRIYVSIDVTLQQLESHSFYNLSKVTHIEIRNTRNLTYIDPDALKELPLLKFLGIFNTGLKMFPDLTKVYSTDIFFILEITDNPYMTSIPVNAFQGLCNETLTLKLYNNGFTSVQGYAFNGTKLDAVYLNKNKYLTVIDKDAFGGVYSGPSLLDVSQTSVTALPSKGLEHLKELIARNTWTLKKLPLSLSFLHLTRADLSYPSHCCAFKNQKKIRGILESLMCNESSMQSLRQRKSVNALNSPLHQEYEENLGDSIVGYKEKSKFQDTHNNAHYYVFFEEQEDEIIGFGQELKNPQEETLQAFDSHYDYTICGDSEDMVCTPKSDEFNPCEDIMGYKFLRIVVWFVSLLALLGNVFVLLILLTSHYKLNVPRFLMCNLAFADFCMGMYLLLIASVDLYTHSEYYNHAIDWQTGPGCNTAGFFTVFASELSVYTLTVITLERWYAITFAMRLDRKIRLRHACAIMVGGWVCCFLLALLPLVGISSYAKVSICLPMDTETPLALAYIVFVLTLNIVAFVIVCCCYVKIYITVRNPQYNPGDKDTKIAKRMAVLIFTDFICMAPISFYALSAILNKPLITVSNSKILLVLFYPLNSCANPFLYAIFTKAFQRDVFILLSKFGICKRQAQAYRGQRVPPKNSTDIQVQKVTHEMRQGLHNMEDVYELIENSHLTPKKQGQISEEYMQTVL
In short: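 TSHR-HEK293 cells in agonist mode, 30 min room-temperature step, then cAMP measured by competitive HTRF (cAMP-d2 with anti-cAMP cryptate) after 1 h at room temperature. Tested at 15 concentrations in triplicate.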

[9] = qHTS assay to identify small molecule antagonists of the estrogen related receptor signaling pathway with the pleiotropic PPARgamma coactivator (PGC) from Tox21 10K library (AID 1224841; call rule not given here; further: series mostly up to about 92 µM; actives are mostly falling curves and most rising ones were filed inactive; nearly all actives have a fitted effect of over 50% in size)
In short: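 Each well held 2,000 PGC/ERR cells, pre-incubated six hours (37 C, 5% CO2). Test substances in DMSO were added by pin tool and left for 18 h at 37 C before luciferase detection by One-Glo.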

[10] = qHTS assay to identify small molecule agonists of the estrogen related receptor signaling pathway with the pleiotropic PPARgamma coactivator (PGC) from Tox21 10K library (AID 1224842); further: nearly all actives have a fitted effect of over 15% in size; further: potency means the concentration at half of the fitted maximal effect
In short: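 PGC/ERR reporter cell line, 2,000 cells per well, incubated 6 h at 37 C before 23 nL compound in DMSO was added. After 18 h at 37 C, One-Glo luminescence read following 30 min at room temperature.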

Measured: Potency

N#CCCNCCC#N
inactive: [1] | [2] | [3] | [4] | [5] | [6] | [7] | [8]

CNS(=O)(=O)Cc1ccc2[nH]cc(CCN(C)C)c2c1
inactive: [1] | [2] | [3] | [4] | [5] | [6] | [7]

O=CNc1ccccc1
inactive: [1] | [2] | [3] | [4] | [5] | [6] | [7] | [9] | [10]

N=C(N=C(N)N)N1CCOCC1
inactive: [1] | [2] | [3] | [4] | [5] | [6] | [7] | [9] | [10] | [8]

CC(=O)NCCCS(=O)(=O)O
inactive: [1] | [2] | [3] | [4] | [5] | [6] | [7] | [8]

CC(=O)[C@@]1(O)CC[C@H]2[C@@H]3C[C@H](C)C4=CC(=O)CC[C@]4(C)[C@H]3CC[C@@]21C
inactive: [1] | [2] | [3] | [4] | [5] | [7] | [8]
active: [6] 21.1 µM

CCCC[C@H]1CN(CC2CCOCC2)C(=O)OC12CCN(C1(C)CCN(C(=O)c3c(C)ncnc3C)CC1)CC2
inactive: [1] | [2] | [3] | [4] | [5] | [6] | [7] | [9] | [10] | [8]

CC(C)CCCCCCOC(=O)c1ccc(C(=O)OCCCCCCC(C)C)c(C(=O)OCCCCCCC(C)C)c1
inactive: [1] | [2] | [3] | [4] | [5] | [6] | [7] | [8]

CCOc1ccc(NC(=O)CC(C)=O)cc1
inactive: [1] | [2] | [3] | [4] | [5] | [6] | [7] | [9] | [10]

CCC(=O)OC(C)(C)C1CC=C(C)CC1 (stereo not drawn)
inactive: [1] | [2] | [3] | [4] | [5] | [6] | [7] | [9] | [8]

Cn1c(=O)c2c(ncn2CC(O)CO)n(C)c1=O (stereo not drawn)
inactive: [1] | [2] | [3] | [4] | [5] | [6] | [7] | [9] | [10] | [8]

CCCCCCCC/C=C\CCCCCCCC(N)=O
inactive: [1] | [2] | [3] | [4] | [5] | [6] | [7] | [9] | [8]

CC(=O)c1c(C)c([N+](=O)[O-])c(C(C)(C)C)c([N+](=O)[O-])c1C
active: [8] 6.11 µM
inactive: [1] | [2] | [3] | [4] | [5] | [7]

Cn1c(N)nc2nc[nH]c2c1=O
inactive: [1] | [2] | [3] | [4] | [6] | [7] | [8]
active: [5] 48 µM

C=C(C)C(=O)OCCOc1ccccc1
inactive: [1] | [3] | [4] | [5] | [6] | [9] | [10]
active: [2] 35.6 µM

c1ccc(-c2nc[nH]c2-c2ccccc2)cc1
inactive: [1] | [2] | [3] | [4] | [5] | [6] | [7] | [8]

CCN(CC)C(C)=O
inactive: [1] | [2] | [3] | [4] | [5] | [6] | [9] | [8]

CC1CCc2cc(F)cc3c(=O)c(C(=O)O)cn1c23 (stereo not drawn)
inactive: [1] | [2] | [3] | [4] | [5] | [7] | [8]

CCCCC(CC)(CO)CO
inactive: [1] | [2] | [3] | [4] | [5] | [6] | [7] | [8]

Oc1ccc(C(O)CNCCCCCCNCC(O)c2ccc(O)c(O)c2)cc1O (stereo not drawn)
inactive: [1] | [2] | [3] | [4] | [5] | [7]
active: [10] 7.5 µM | [8] 6.68 µM

COc1ccccc1OC(=O)Oc1ccccc1OC
inactive: [1] | [2] | [3] | [4] | [5] | [6] | [7] | [8]

CC/C(=C\C(=N/O)C(N)=O)C(C)[N+](=O)[O-] (stereo not drawn)
inactive: [1] | [2] | [3] | [4] | [5] | [6] | [9] | [8]

CN1CCC(OC(c2ccccc2)c2ccccc2)CC1
inactive: [1] | [2] | [3] | [4] | [5] | [7] | [8]

CCN(CC)C(C)CN1c2ccccc2Sc2ccccc21 (stereo not drawn)
inactive: [1] | [2] | [3] | [4] | [5] | [6] | [7] | [8]

CCOc1nc2cccc(C(=O)O)c2n1Cc1ccc(-c2ccccc2-c2nn[nH]n2)cc1
inactive: [1] | [2] | [3] | [4] | [5] | [6] | [9] | [8]

CCOC(=O)CC(C)C
inactive: [1] | [2] | [3] | [4] | [5] | [6] | [7] | [8]

C1=Cc2ccccc2C1
inactive: [1] | [2] | [3] | [4] | [5] | [7] | [9] | [10]

CCCCOc1cc(C(=O)OCCN(CC)CC)ccc1N
inactive: [1] | [2] | [3] | [4] | [5] | [7]
